SRC3 TRFRET art = flags TR-FRET format artefacts in PPARgamma SRC-3 recruitment agonist screen | actives 0.39% (n = 99,000) | TR-FRET ratio at 8 µM | TR-FRET artefact counter-screen, PPARgamma/SRC-3 format; active compounds read high; in the data active means TR-FRET ratio above about 2000
PPARg SRC1 recr = PPARgamma-driven SRC-1 recruitment agonism; activation, % at 8 µM; P37231; actives 0.41% (n = 200,000); PPARgamma-SRC-1 coactivator recruitment biochemical assay; in the data active means activation above about 19%;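 further: 0% = DMSO and 100% = reference agonist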
PPARg SRC-3 ag = agonists of human PPARgamma SRC-3 coactivator recruitment | activation, % at 8 µM | P37231 | actives 0.26% (n = 200,000) | biochemical PPARgamma/SRC-3 coactivator recruitment assay; in the data active means activation above about 23%;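 further: 0% = DMSO and 100% = reference agonist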
PPARg SRC2 recr = promotes SRC-2 coactivator recruitment by human PPARgamma. AID 1032. actives 0.34% (n = 200,000). activation, % at 8 µM. P37231. PPARgamma LBD-SRC-2 recruitment, biochemical;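 further: 0% = vehicle and 100% = reference agonist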
SRC1 TRFRET art = counter-screen for PPARgamma SRC-1 recruitment agonists: TR-FRET artefact; TR-FRET detection artefact counter-screen, emission ratio; active compounds read high; TR-FRET ratio at 8 µM; actives 0.34% (n = 99,000); AID 1051; in the data active means TR-FRET ratio above about 2300
SRC2 TRFRET art = counter-screen for PPARgamma SRC-2 recruitment agonists: TR-FRET artefact; active compounds read high; TR-FRET ratio at 8 µM; actives 0.4% (n = 200,000); in the data active means TR-FRET ratio above about 2000
PPARg SRC2 conf = confirmation of agonists of SRC-2 recruitment by human PPARgamma. shares compounds with PPARg SRC-3 ag. actives 52% (n = 790). activation, % at 8 µM. biochemical SRC-2 recruitment by PPARgamma. AID 1297;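 further: 0% = vehicle alone and 100% = reference agonist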
PPARg SRC1 ag = confirmation of agonists of SRC-1 recruitment by human PPARgamma; PPARgamma–SRC-1 coactivator recruitment biochemical assay; actives 43% (n = 790); activation, % at 8 µM; shares compounds with PPARg SRC-3 ag; in the data active means activation above about 20%;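 further: 0% = vehicle wells and 100% = reference agonist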
PPARg SRC3 conf = human PPARgamma SRC-3 recruitment agonism, confirmation | activation, % at 8 µM | AID 1301 | actives 29% (n = 790) | biochemical PPARgamma-SRC-3 coactivator recruitment, agonist mode | shares compounds with PPARg SRC-3 ag; in the data active means activation above about 24%;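 further: 0% = vehicle wells and 100% = reference agonist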
Target sequence (P37231 whole entry, looked up): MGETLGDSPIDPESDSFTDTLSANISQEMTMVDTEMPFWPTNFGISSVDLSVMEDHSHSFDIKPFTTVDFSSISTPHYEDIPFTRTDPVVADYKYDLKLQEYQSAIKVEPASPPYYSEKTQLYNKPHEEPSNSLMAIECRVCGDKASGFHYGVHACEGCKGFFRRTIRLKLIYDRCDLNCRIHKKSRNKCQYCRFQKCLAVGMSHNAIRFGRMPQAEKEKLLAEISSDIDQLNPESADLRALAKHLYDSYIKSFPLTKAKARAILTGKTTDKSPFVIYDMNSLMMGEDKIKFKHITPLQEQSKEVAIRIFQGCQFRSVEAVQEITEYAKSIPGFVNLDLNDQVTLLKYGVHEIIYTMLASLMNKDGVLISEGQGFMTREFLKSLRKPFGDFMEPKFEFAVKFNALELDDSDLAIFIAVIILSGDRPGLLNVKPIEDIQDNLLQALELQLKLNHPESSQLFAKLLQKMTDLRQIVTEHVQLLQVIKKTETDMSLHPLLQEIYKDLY
Target sequence (Q9Y6Q9 whole entry, looked up): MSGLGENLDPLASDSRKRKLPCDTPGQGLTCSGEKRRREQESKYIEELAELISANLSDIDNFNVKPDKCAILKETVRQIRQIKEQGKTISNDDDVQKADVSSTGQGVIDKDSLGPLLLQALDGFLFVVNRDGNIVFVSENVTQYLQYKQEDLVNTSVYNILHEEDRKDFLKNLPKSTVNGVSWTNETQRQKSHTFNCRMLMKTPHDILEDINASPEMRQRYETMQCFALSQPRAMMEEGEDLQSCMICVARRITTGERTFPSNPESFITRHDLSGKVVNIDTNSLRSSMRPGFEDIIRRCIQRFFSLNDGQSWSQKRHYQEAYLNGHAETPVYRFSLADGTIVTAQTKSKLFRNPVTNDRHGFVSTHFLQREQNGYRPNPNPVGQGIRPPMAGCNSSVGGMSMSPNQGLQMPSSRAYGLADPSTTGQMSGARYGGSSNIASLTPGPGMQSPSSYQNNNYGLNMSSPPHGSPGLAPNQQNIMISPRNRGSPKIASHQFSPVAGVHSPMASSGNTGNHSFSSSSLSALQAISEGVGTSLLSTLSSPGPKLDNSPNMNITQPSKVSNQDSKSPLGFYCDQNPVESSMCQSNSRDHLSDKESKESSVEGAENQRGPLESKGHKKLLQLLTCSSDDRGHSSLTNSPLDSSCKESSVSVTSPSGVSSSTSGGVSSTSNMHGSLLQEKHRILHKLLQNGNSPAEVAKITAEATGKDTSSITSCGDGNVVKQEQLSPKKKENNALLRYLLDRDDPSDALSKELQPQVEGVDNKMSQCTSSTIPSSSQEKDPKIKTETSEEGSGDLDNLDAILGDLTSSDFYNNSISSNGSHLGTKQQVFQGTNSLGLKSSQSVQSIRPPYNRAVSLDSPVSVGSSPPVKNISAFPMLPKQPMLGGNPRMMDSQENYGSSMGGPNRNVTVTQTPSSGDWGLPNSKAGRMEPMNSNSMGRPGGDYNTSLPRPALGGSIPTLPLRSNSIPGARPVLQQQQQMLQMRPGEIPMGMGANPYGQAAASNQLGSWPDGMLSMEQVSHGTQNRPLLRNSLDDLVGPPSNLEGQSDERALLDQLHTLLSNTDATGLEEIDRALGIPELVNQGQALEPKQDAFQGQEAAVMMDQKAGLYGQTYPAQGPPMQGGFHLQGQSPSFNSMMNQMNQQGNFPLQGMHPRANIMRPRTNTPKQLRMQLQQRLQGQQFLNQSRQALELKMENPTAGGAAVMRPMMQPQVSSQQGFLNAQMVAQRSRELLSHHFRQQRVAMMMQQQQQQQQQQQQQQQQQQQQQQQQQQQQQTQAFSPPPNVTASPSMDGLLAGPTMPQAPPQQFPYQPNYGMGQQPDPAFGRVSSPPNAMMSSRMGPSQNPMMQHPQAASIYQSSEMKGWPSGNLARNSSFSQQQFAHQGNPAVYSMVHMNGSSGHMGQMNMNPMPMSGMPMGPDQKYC
* marks the source's active call; other numbers are inactive results; nt = no result given. Sampled rows, rich in hits. Any-hit rate of the full collection: about 0.9%. Unless noted, no stated cut-off is given here; in the data, active means activation above about 22%; inactive means the rest.

SMILES | SRC3 TRFRET art | PPARg SRC1 recr | PPARg SRC-3 ag | PPARg SRC2 recr | SRC1 TRFRET art | SRC2 TRFRET art | PPARg SRC2 conf | PPARg SRC1 ag | PPARg SRC3 conf
CCOC(=O)c1cccc(NC(=O)CSc2nnc(COc3ccccc3C)o2)c1 | nt | 20* | 7 | 5 | nt | 1625 | 5 | 4 | 3
Cc1ccc2[nH]c(C)cc(=S)c2c1 | 2534* | 26* | 22 | 38* | 2798* | 2363* | 4 | 7 | 5
CC(=O)CSc1ccc(-c2nc3cc(C)c(C)cc3[nH]2)cn1 | 1677 | -2 | 0 | 0 | 1783 | 1502 | nt | nt | nt
CCCOc1ccc(C2C(C(=O)c3ccco3)=C(O)C(=O)N2CCCn2ccnc2)cc1 (stereo unspecified) | nt | 19* | 24 | 14 | nt | 1725 | 10 | 5 | 9
COC(=O)CCS(=O)(=O)c1nc(-c2ccccc2)cc(C(F)(F)F)n1 | nt | 21* | 9 | 5 | nt | 1639 | 8 | 16 | 11
Cc1cc(C(=O)OCC(=O)c2ccc(Br)s2)c(C)o1 | nt | 20* | 31* | 8 | nt | 1872 | 41* | 30* | 30*
[O-][N+]1=c2ccc(Nc3ccccc3)cc2=NC12CCCCC2 | nt | 24* | 28* | 16 | nt | 1710 | 22* | 13 | 10
CCOC(=O)c1sc2ncnc(NCc3ccco3)c2c1C | nt | 9 | 30* | 23* | nt | 1926 | 19 | 16 | 10
CS(=O)(=O)c1sc2nc(-c3cccs3)cc(-c3ccccc3)c2c1N | nt | 22* | 25 | 30* | nt | 2002* | 28* | 22* | 21
O=C(Nc1ccc(N2CCOCC2)cc1N1CCOCC1)c1ccc([N+](=O)[O-])cc1 | nt | 3 | 27* | 14 | nt | 1418 | 3 | 0 | 2
COc1cccc(/C=C/C(=O)OCC(=O)NCCc2ccccc2)c1 | 1504 | 2 | -1 | 4 | 1942 | 1642 | nt | nt | nt
COc1cccc(CNC(=O)CSc2cc(=O)n(C)c3ccccc23)c1 | 2024 | 42* | 21 | 23* | 2682* | 2371* | 36* | 25* | 24*
CCOC(=O)CN(c1ccccn1)S(=O)(=O)c1ccc(OC)cc1 | 1503 | 6 | 4 | -3 | 1962 | 1760 | nt | nt | nt
O=C(COC(=O)c1cccc(S(=O)(=O)N2CCc3ccccc32)c1)Nc1ncc(Cl)cc1Cl | 1463 | 6 | 8 | 3 | 2003 | 1556 | nt | nt | nt
O=C(CSc1ncnc2c1oc1ccccc12)c1cccs1 | nt | 52* | 69* | 30* | nt | 2091* | 38* | 25* | 23
O=C(O)c1cc(-c2ccc3c(c2)OCO3)nc2ccc(Br)cc12 | 2538* | 33* | 23* | 31* | 2873* | 2330* | 9 | 1 | 8
Cc1ccc(S(=O)(=O)NCC(=O)OCC(=O)c2ccc(Br)s2)cc1 | nt | 36* | 66* | 55* | nt | 1836 | 51* | 32* | 35*
CSc1c(SCc2ccccc2)cnn(-c2ccccc2)c1=O | 2060* | 24* | 18 | 27* | 2714* | 1914 | 50* | 36* | 33*
COCCNS(=O)(=O)c1ccc(C)c(C)c1C | 1412 | 0 | 4 | -1 | 1950 | 1531 | nt | nt | nt
CN1/C(=C/c2cc[n+](C)c3ccccc23)C=Cc2ccccc21 | 2217* | 33* | 26* | 42* | 2343* | 1994* | 5 | 4 | 5
O=C(COc1cc(F)ccc1[N+](=O)[O-])NCCCc1ccccc1 | 1311 | 4 | 2 | 3 | 2024 | 1391 | nt | nt | nt
S=C(c1cn(CCOc2ccccc2)c2ccccc12)N1CCCC1 | nt | -1 | 7 | 1 | nt | 1705 | nt | nt | nt
O=C(CSc1nnc(NC(=O)c2ccco2)s1)Nc1ccc2c(c1)OCCO2 | 1770 | 7 | 3 | 4 | 1736 | 1422 | nt | nt | nt
CCNc1ccc2noc3c2c1C(=O)c1ccccc1-3 | nt | 5 | 11 | 1 | nt | 1616 | nt | nt | nt
CCN(CC)CCNC(=O)CSc1c2c(nc3cc(Cl)ccc13)CCCC2 | 2600* | 23* | 25* | 47* | 3055* | 2230* | 33* | 22* | 22
SMILES | SRC3 TRFRET art | PPARg SRC1 recr | PPARg SRC-3 ag | PPARg SRC2 recr | SRC1 TRFRET art | SRC2 TRFRET art | PPARg SRC2 conf | PPARg SRC1 ag | PPARg SRC3 conf
CSc1ncccc1C(=O)OCC(=O)c1ccccc1Br | 1555 | -5 | -2 | 0 | 1823 | 1616 | nt | nt | nt
CN(C)C(=O)N1CCC(C(=O)N2CCCC(C(=O)c3cccc4ccccc34)C2)CC1 (stereo unspecified) | 1696 | 6 | 7 | 12 | 1717 | 1514 | nt | nt | nt
O=C1COc2ccc(C(=O)COC(=O)C3CCN(S(=O)(=O)c4cccs4)CC3)cc2N1 | nt | 10 | 17 | 12 | nt | 1626 | nt | nt | nt
COc1ccc(OCCN2C(=O)NC3(CCc4ccccc4C3)C2=O)cc1 (stereo unspecified) | 1705 | 5 | 5 | 7 | 2180 | 1664 | nt | nt | nt
Cc1[nH]c2ccccc2c1/C=C(\C#N)C(=O)NCc1ccccc1 | 1618 | 5 | 2 | -1 | 1808 | 1429 | nt | nt | nt
CCOC(=O)C1C(=O)C=C(c2ccc([N+](=O)[O-])cc2)CC1c1ccccc1 (stereo unspecified) | nt | 2 | 3 | 1 | nt | 1385 | nt | nt | nt
Nc1ccc(O)c2c1C(=O)c1ccccc1C2=O | 2307* | 24* | 21 | 32* | 2546* | 2073* | 17 | 11 | 10
O=S(=O)(c1cccc2cccnc12)N1CCN(Cc2ccccc2)CC1 | 1479 | 1 | 3 | 2 | 1739 | 1613 | nt | nt | nt
COc1ccc(-c2nnc(Nc3ccc(S(=O)(=O)Nc4nccs4)cc3)c3ccccc23)cc1 | 1895 | 55* | 47* | 18 | 2204 | 1729 | 35* | 25* | 24*
Cc1ccc(-c2csc(N/N=C/c3ccco3)n2)cc1 | nt | -5 | 9 | 3 | nt | 1751 | nt | nt | nt
Cc1ccc(CSC2=Nc3ccccc3C3=NC(=O)CN23)cc1 | 1397 | -7 | 5 | -3 | 1885 | 1488 | nt | nt | nt
Cc1c(C(=O)Nc2ccc(-n3cnnn3)cc2)oc2ccccc12 | nt | 4 | 10 | 1 | nt | 1999* | nt | nt | nt
COc1ccc2c(C=O)cn(C)c2c1 | 1453 | -3 | 5 | 3 | 1931 | 1563 | nt | nt | nt
CCCCn1c(=S)[nH]c2ccc(N3CCOCC3)cc2c1=O | 1807 | -3 | 3 | 14 | 1816 | 1492 | nt | nt | nt
Cc1ccc(NC(=O)Cc2cc(C(=O)O)c3ccccc3n2)c(C)c1 | 1651 | 12 | -2 | 6 | 1769 | 1571 | nt | nt | nt
CCOc1ccccc1N1CCN(C(=O)CCCc2nc3ccccc3s2)CC1 | 1630 | 0 | 0 | -1 | 1901 | 1582 | nt | nt | nt
COc1ccccc1-c1n[nH]c(=S)n1-c1ccccc1 | nt | 62* | 84* | 63* | nt | 2941* | 57* | 39* | 39*
Cc1ccc(C(=O)OCC(=O)c2ccc[nH]2)s1 | 1557 | -6 | 2 | -1 | 1844 | 1546 | nt | nt | nt

Compound activity (PubChem BioAssay)
